Assay outcomes: PubChem, National Center for Advancing Translational Sciences (NCATS)
The sample as a whole holds a higher share of hits than the screen did.
Pf Dd2 growth – Plasmodium falciparum Dd2 growth inhibition; P. falciparum Dd2 growth, SYBR Green, 72 h; Potency, µM (series often up to 28.9 µM), inactives show at the top dose activity, negative = inhibition, most hits filed as inhibitors; 120,000 compounds, 4.3% hits; active means well fitted inhibition curve with a large enough effect;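 further: plate controls were DMSO vehicle for no effect and reference drug for full effect; nearly all actives have a fitted effect of over 65% in size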
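Infected erythrocytes (Dd2, 0.3% parasitemia, 2.5% hematocrit final) are added to compound in RPMI-1640/Albumax II medium, grown 72 h at 37C in low oxygen, then lysed with saponin/Triton-X containing SYBR Green and read by fluorescence.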
* = called active by the depositor; i = inactive; [ ] = another dose, or the depositor's remark. Potency means the concentration at half of the fitted maximal effect.

SMILES	Pf Dd2 growth
Cc1cccc(CC(=O)N2CCCCCC2c2nnc(-c3ccccc3)o2)c1 (stereo not given)	i
O=C(Nc1ccccc1F)N1CCC(N2C(=O)C3(CCCCC3)C2c2ccncc2)CC1 (stereo not given)	4.5µM*
O=c1oc2c(CN3CCCC3)c(O)ccc2cc1-c1ccccc1	11µM*
COc1ccccc1-c1ccnc(N[C@H]2CO[C@H]3[C@@H]2OC[C@@H]3NS(C)(=O)=O)n1	14µM*
CN(C)Cc1cc(C[C@@H]2C[C@H](N(C)C)C2(C)C)no1	i
O=C(NCC1Cn2cccc2CN1Cc1ccccc1)c1ccncc1 (stereo not given)	-28%
CC(C)[C@H]1CN(c2cnccn2)C[C@@H]1NC(=O)C1(C#N)CCOCC1	-18%
CCc1ccc(C(=O)CC2(O)C(=O)N(Cc3ccc(C)cc3)c3ccccc32)cc1 (stereo not given)	-22%
Cc1noc(C)c1CN1CCc2nc(C(=O)Nc3ccccc3)oc2CC1	i
CC(=O)Nc1ccc2nc(SCCOc3ccccc3Cl)sc2c1	i
COc1ccc(-c2nnc3n2N(C(C)=O)C(c2ccc(Cl)c(Cl)c2)=C(C(C)=O)S3)cc1	77%
O=C1NCCCCCCN(C(=O)Cc2ccccc2)[C@H]2CCCC[C@@H]12	i
CC1(c2ccccc2)N(Cc2ccccc2C#N)C(=O)OC12CCN(C(=O)Cc1cccc(F)c1)CC2 (stereo not given)	11µM*
CNC(=O)[C@@H]1CN(C(=O)Cc2c(F)cccc2Cl)C[C@H]1COC	3%
COC(=O)C1=CN(CC(=O)NCc2ccc(OC)cc2)S(=O)(=O)N=C1C	23%
CCN(CC)S(=O)(=O)c1ccc(C(=O)NCCSc2c(-c3ccccc3)[nH]c3ccccc23)cc1	11µM*
O=C(C[C@@H]1C[C@H]2O[C@H](CNCc3ccccc3C(F)(F)F)[C@@H](O)[C@H]2O1)N1CCC(F)(F)C1	26%
COc1ccc(CCNC(=O)C2CC(=O)N(CCc3ccccc3)C2)cc1OC (stereo not given)	70%
O=C(C1CC1)N1CCCC1c1nc(C2CCOCC2)no1 (stereo not given)	-7%
Cn1ncc2c(C(=O)NCCc3ccc(Cl)cc3)cc(-c3ccc(Cl)cc3Cl)nc21	16%
Cc1ncc2n1C(=O)N(C1CCN(C(=O)c3ccccc3)CC1)C2	10%[44.1 µM]
CCc1c(C)sc2c1CCN(Cc1ccccc1)C2c1ccccc1 (stereo not given)	4.5µM*
CCOC(=O)CC1COCCN1C(=O)c1cn(CCCc2ccccc2)nn1 (stereo not given)	-3%
COc1ccc(CNC(=O)C2CCN(S(=O)(=O)c3cccc(-c4noc(C)n4)c3)CC2)cc1	i
Cc1noc(C)c1C(=O)N1Cc2ccccc2OC2(CCN(C(=O)CN(C)C)CC2)C1	27%
SMILES	Pf Dd2 growth
Fc1ccc(-c2cnc3n2C[C@H](CNCc2ccccc2Cl)OC3)cc1	-2%[44.1 µM]
CC(C)CNC(=O)C1Cn2cccc2C(=O)N1C (stereo not given)	1%
Cc1cc(C)cc(C(=O)N2CCN(C(=O)c3nnn4c3COC(c3ccccc3)C4)CC2)c1 (stereo not given)	-7%
CN1CCN(C(=O)CCc2ccncc2)CC12CCNCC2	6%
CC1CCCN(Cc2cn3c(-c4cccc(Br)c4)nnc3s2)C1 (stereo not given)	22%
COCc1cn([C@H]2CO[C@H]3[C@@H]2OC[C@H]3O)nn1	32%[44.1 µM]
Cc1ccc(N2C(=O)CSC23C(=O)N(CC(=O)Nc2ccc(C(C)C)cc2)c2ccccc23)cc1C (stereo not given)	13µM*
COc1ccc(CN2CCCC(CNC(=O)NC(C)C)C2)cc1O (stereo not given)	-22%
CN(C)CCCOCC1(C)COc2ccc(C(=O)Nc3ccc(F)c(Cl)c3)cc2N1 (stereo not given)	-21%[44.1 µM]
O=C(CC1=C2CCCCC2NC1=O)NCCc1c[nH]c2ccccc12 (stereo not given)	-17%
O=C(c1ccc(F)c(Cl)c1)N1C[C@@H](CO)[C@H](c2ccncc2)C1	-8%
CCCNC(=O)c1ccc(-n2c(-c3ccccc3)cc3c2CCCCC3)cc1	-27%
Cc1ncc2c(N3CC4CCC(C3)N4CC(F)(F)F)nc3ccccc3n12	5µM*
O=[S+]1([O-])NC2(CCN(Cc3ccccc3)C2)COc2ccncc21 (stereo not given)	-17%
O=C(c1ccccc1OC1CCN(C2Cc3ccccc3C2)CC1)N1CCCCC1	-18%
COc1ccc(-n2cc(CN3CCCC(CO)C3)c(-c3cccc(F)c3)n2)cc1 (stereo not given)	13µM*
CCn1nc(-c2ccc3c(c2)OCCO3)nc1N(C)C	-23%
